High-throughput results from PubChem.
BoNT A protease: blocks Botulinum neurotoxin A light chain protease; inhibition, % at 10 µM; 360,000 tested, 0.17% active; AID 588499; multiplex microsphere protease substrate cleavage, flow cytometry; also: plate controls were buffer without enzyme for full effect and enzyme alone for no effect
Anthrax LF prot: blocks Bacillus anthracis lethal factor protease; multiplex microsphere protease cleavage assay, LF; 360,000 tested, 0.12% active; AID 588501; P15917; inhibition, % at 10 µM; also: plate controls were buffer without enzyme for full effect and enzyme alone for no effect
MazF activator: MazEF (E. coli) toxin RNase activation | AID 504720 | activation, % at 20 µM | P0AE70 | 350,000 tested, 0.32% active | FAM/BHQ RNA-DNA oligo cleavage fluorescence, 5 h; in the data active = activation above about 50%
Target sequence (P0AE70 whole entry, looked up): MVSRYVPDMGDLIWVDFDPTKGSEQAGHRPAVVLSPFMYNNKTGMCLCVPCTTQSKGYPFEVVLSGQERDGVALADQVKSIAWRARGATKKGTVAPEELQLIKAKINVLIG
BoNT F protease: inhibitors of Botulinum neurotoxin F light chain protease | Multiplex microsphere protease cleavage assay, flow cytometry | inhibition, % at 10 µM | 360,000 tested, 0.22% active; in the data active = inhibition above about 35%, passing the limit was not always enough; inconclusive = no clear call, values can overlap the other calls; also: plate controls were buffer without enzyme for full effect and enzyme alone for no effect
Autofluor counter: compound fluorescence in toxin protease inhibitor counterscreen; compound autofluorescence counterscreen, microsphere flow cytometry; stronger effect = higher value; fluorescence intensity (no concentration beside the values); 360,000 tested, 3.1% active; in the data active = fluorescence intensity above about 16000; inconclusive = no clear call, values can overlap the other calls
* = called active by the depositor; ? = inconclusive; . = no result given. Sampled rows, rich in hits. Any-hit rate of the full collection: about 3.7%. Rule as the data show it, unless noted: active = inhibition above about 30%; inconclusive = no clear call, values can overlap the other calls; inactive = below that.

SMILES	BoNT A protease	Anthrax LF prot	MazF activator	BoNT F protease	Autofluor counter
CN(C1CCCCC1)S(=O)(=O)Cc1ccccc1	3	3	1	2	22622*
Cc1coc(NC(=O)CSc2nc(-c3ccc(Cl)cc3)cc(C(F)(F)F)c2C#N)n1	1	1	-8	0	16407*
CCOC(=O)CSC1=C(C#N)C(c2ccccc2Cl)C(C(=O)OC)C(=O)N1 (stereo not given)	5	2	-8	10	20786*
Cc1ccc(N(C(=O)Cn2nnc(-c3ccc(C)o3)n2)C(C(=O)NC2CCCC2)c2ccco2)cc1 (stereo not given)	0	-4	-3	-3	10983
CCOC(=O)C(C(=O)OCC)=C1OC(=O)c2ccccc21	0	-2	0	-1	23965*
CCS(=O)(=O)c1ccc2oc(Nc3ccc(C(C)C)cc3)nc2c1	0	0	7	-2	3016
COC(=O)C1=C(C)NC(C)=C(C(=O)OC)C1/C=C/c1ccccc1	-2	-2	-5	-4	20052*
COc1ccccc1N1CCN(S(=O)(=O)c2ccc(Br)s2)CC1	2	-3	-21	-2	22653*
Cc1cccc(N2CCN(S(=O)(=O)c3ccc4c(c3)n(C)c(=O)c(=O)n4C)CC2C)c1 (stereo not given)	?	-4	-15	8	19587*
Cc1noc(C)c1COC(=O)CCOc1ccccc1	-2	-1	-5	-4	17725*
O=C(c1ccc(Br)o1)N1CCN(CCc2ccncc2)CC1	0	-2	-5	20	3545
COc1ccc(CN2CCN(c3ncccn3)CC2)c(C)c1C	-3	-3	-12	3	3192
N/C(=N\OC(=O)Cc1ccc(-c2ccccc2)cc1)c1cccnc1	2	-2	-3	3	15735
CCOC(=O)/C(=N\Nc1cc(C(F)(F)F)ccc1Cl)N(CC)CC	0	-8	-1	-3	20400*
Cc1cc(C(=O)NC(C)c2ccc3c(c2)OCO3)cs1 (stereo not given)	?	2	6	-7	22313*
COc1ccc(/C=N/OC/C(O)=C(\C#N)c2nc3ccccc3[nH]2)cc1	4	0	7	1	22111*
O=C(Cn1nc(C(F)(F)F)c2c1CCCC2)NC1CCCC1	-1	-2	4	-3	23402*
COc1ccccc1C(=O)NNC(=O)C(=O)NC1CCCCC1	0	1	-18	-1	4173
O=C1CSC(c2cn(-c3ccccc3)nc2-c2cc3ccccc3o2)N1Cc1ccccc1 (stereo not given)	0	0	-14	-20	3139
CCC(C(=O)Nc1ccc(C(=O)O)cc1NC(=O)C(CC)c1ccccc1)c1ccccc1 (stereo not given)	1	-13	-6	-10	3608
CNC(=O)COC(=O)/C=C/c1cccc(F)c1	0	2	9	-1	4163
O=C1C=C(NC2CC2)C2(CCCCC2)O1	0	-3	-7	-13	2802
O=C(Nc1ccc2c(c1)oc1ccccc12)c1ccncc1	-1	-3	5	-4	16791*
N#Cc1c(NC(=O)CSc2ncn[nH]2)sc2c1CCCC2	1	-3	-2	-8	3804
COc1cc2c(cc1OC)C(c1ccc(-c3ccc(Cl)cc3Cl)o1)=NCC2	?	7	-8	-6	?
SMILES	BoNT A protease	Anthrax LF prot	MazF activator	BoNT F protease	Autofluor counter
Cn1c(C(=O)Nc2ccc3c(c2)OCCO3)cc2sccc21	-2	-6	5	-7	16792*
COc1cccc(NC(=O)CN(C)C(=O)COc2ccccc2Cc2ccccc2)c1	-1	-3	-2	12	3445
C[C@H](N)c1nnc(SCc2ccc(Cl)cc2Cl)o1	-5	-4	1	-10	25593*
O=[N+]([O-])c1ccc(Cl)c(-c2ccc(/C=N/c3c(-c4ccco4)nc4ccccn34)o2)c1	2	-3	95*	-10	3858
Nc1sc2c(c1C(=O)NC1CC1)CCCC2	0	-4	-1	-7	3036
CCN1C(=O)C(CC(=O)N2CCN(C(c3ccccc3)c3ccccc3)CC2)N(CC)C1=O (stereo not given)	-1	-2	1	0	16806*
Cc1ccnc(NC(=O)c2ccc3c(c2)OCO3)c1	-1	-2	-2	-6	3516
N#Cc1cc2c(nc1SCC(=O)Nc1nccs1)CCCCC2	-3	-7	-8	-5	20116*
NS(=O)(=O)c1ccc(CCNC(=O)CSc2ccc(Cl)cc2Cl)cc1	0	-4	63*	-6	4765
COc1ccc(C(=O)NCCNc2nc3cc(C)c(C)cc3cc2C)cc1	1	3	-13	-3	3159
COCCNc1c2c(nc3c(-c4ccccc4)c(C)nn13)CCCC2	-2	-2	3	-2	23437*
Cc1ccc(C(=O)CSc2nc3ccccc3c(=O)[nH]2)cc1	3	-8	1	4	21593*
